The results in this text go back to PubChem BioAssay AID652016 (National Center for Advancing Translational Sciences (NCATS), 2013).

Inconclusive results are not listed. Activity calls are given as the source filed them. The call rests on the fitted dose curve; in most records, active means well fitted inhibition curve with a large enough effect; inconclusive means small, poorly fitted or top-dose-only effect; inactive means flat fitted curve, though single readings scatter.
On the % scale 0 is the no-effect control and ±100 the full control effect; potency means the concentration at half of the fitted maximal effect.

For the test, the target named is Luciferin 4-monooxygenase (Photinus pyralis) (UniProt P08659). The experiment in a line: qHTS Assay for Inhibitors of Firefly Luciferase from the GSK Published Protein Kinase Inhibitor Set. The note with it: purified firefly luciferase, luminescence inhibition; series mostly up to 57.5 µM; activity change, negative = inhibition: at the top concentration. An excerpt: FLuc (firefly luciferase) is the prototypical bioluminescent reporter gene from Photinus pyralis.[1] The enzyme catalyzes the oxidation luciferin via luciferin-AMP to produce light. FLuc is used in cell-based reporter gene-based assays for screening small molecule chemical libraries. However, small molecule luciferase inhibitors present in most large chemical libraries are often enriched in the output of high throughput screens using this reporter sometimes complicating interpretation and candidate selection.
Sequence of Luciferin 4-monooxygenase (Photinus pyralis) (P08659 whole entry, looked up): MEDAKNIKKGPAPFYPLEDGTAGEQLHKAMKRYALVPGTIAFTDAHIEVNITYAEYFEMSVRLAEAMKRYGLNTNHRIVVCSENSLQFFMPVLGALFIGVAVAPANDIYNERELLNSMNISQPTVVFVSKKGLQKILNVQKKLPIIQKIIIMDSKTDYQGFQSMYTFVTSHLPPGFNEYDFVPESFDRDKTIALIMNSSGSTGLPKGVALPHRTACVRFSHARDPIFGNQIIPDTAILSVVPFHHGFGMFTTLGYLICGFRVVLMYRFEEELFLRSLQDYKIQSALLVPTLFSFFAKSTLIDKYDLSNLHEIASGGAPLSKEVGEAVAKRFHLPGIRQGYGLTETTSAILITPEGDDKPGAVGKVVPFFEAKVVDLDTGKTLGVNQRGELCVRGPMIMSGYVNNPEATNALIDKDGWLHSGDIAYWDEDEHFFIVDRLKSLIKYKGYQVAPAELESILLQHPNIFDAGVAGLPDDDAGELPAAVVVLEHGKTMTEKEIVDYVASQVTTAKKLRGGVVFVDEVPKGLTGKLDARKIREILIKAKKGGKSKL
RLuc is a bioluminescent reporter gene luciferase from Renilla reniformis, also known as the sea pansy. RLuc uses the luciferin substrate coelenterazine. RLuc is often used in combination with the nonhomologous luciferase FLuc (firefly luciferease) as a trasfection or pathway normalization control. Recently, non-homologous reporters have been described for high throughput screening 'coincidence' reporter gene strategies.
1. Fan F, Wood KV (2007) Bioluminescent assays for high-throughput screening. Assay Drug Dev Technol 5: 127-136.
2. Thorne N, Inglese J, Auld DS (2010) Illuminating insights into firefly luciferase and other bioluminescent reporters used in chemical biology. Chem Biol 17: 646-657.
3. […] Chem Biol 19: 1060-1072.
4. Michelini E, Cevenini L, Mezzanotte L, Coppa A, Roda A (2010) Cell-based assays: fuelling drug discovery. Anal Bioanal Chem 398: 227-238.
5. Cheng KC, Inglese J (2012) A coincidence reporter-gene system for high-throughput screening. Nat Methods 9: 937.
Biochemical firefly luciferase enzyme assay
NCGC Assay Protocol Summary:
Reagents: 50mM Tris acetate, pH 7.5; 10mM Mg acetate; 10uM D-luciferin (Sigma #L9504); 10uM ATP; 0.01% Tween-20; 0.05% BSA; 10nM P. pyralis luciferase (Sigma #L9506)
Control compounds used were two known firefly luciferase inhibitors (compounds (2) and (5) in Auld et al., 2010), and DMSO.
Three microliters containing firefly luciferase substrates in buffer (final concentrations: 50mM Tris acetate, pH 7.5, 10mM Mg acetate, 0.01% Tween-20, 0.05% BSA, 10uM D-luciferin, and 10uM ATP) are dispensed into each well of a Greiner white, solid-bottom 1536-well format plate using a flying reagent dispenser (FRD). These assay plates were then treated with 23nL of compound or DMSO using a Kalypsys pin tool, which allows for delivery of a 7-point interplate titration of each compound to the assay plates (quantitative HTS), with final compound concentrations ranging from approximately 60uM to 300pM. One microliter of firefly luciferase in 50mM Tris-acetate buffer was then delivered by FRD to each well for a final enzyme concentration of 10nM. Luciferase activity was then measured using an Envision plate reader (PerkinElmer), with an average incubation time of 5 min.
For orientation: Quantitative high-throughput screening tests each substance at several concentrations.
Consider `COc1ccccc1Nc1ncc(-c2ccccc2)o1`, for which the Potency is 1.03 µM (active).
As to `NC(=O)CCc1ccccc1Oc1nccc(-c2c(-c3ccc(F)cc3)ncn2C2CCNCC2)n1`, the “activity change, negative = inhibition” value was 11.4% (inactive).
Turning to `O=C1NC(=O)C(c2cccc(Cl)c2)=C1Nc1ccc(O)c(Cl)c1`, the “activity change, negative = inhibition” value was -4.63% (inactive).
For the molecule `O=S(=O)(CCOCc1ccc(-c2ccc3ncnc(Nc4ccc(OCc5cccc(F)c5)c(Cl)c4)c3c2)o1)c1ccccc1`, the “activity change, negative = inhibition” value was 6.47% (inactive).
For `CC1=C(C(=O)Nc2ccc3n[nH]c(C)c3c2)C(c2ccc(C(F)(F)F)cc2)CC(=O)N1` (stereo not given), the “activity change, negative = inhibition” value is -0.842% (inactive).
The same measure, in the same setting: the result for `Fc1cccc(COc2ccc(Nc3ncnc4cc(-c5ccc[nH]5)sc34)cc2Cl)c1` reads -9.56% (inactive).
Consider `COc1ccc(-c2cc3c(N)ncnc3o2)cc1`, for which the Potency is 6.51 µM (active).
With `NS(=O)(=O)c1ccc(N=Cc2c(O)[nH]c3ccc4ncsc4c23)cc1`, the Potency entry is “inactive”.
Consider `CNC(=O)c1cccc(C#Cc2cncnc2Nc2ccc(OCc3cccc(F)c3)c(Cl)c2)c1`, for which the “activity change, negative = inhibition” value is -14.8% (inactive).
Turning to `COc1cc(N2CCN(C(C)C)CC2)ccc1Nc1nc(Nc2cccc3ncccc23)c2cc[nH]c2n1`, the “activity change, negative = inhibition” value was 39.4% (inactive).
For `Cc1nnc(-c2ccc(C)c(-c3ccc(C(=O)NCc4ccc(Cl)cc4)cc3)c2)o1`, the “activity change, negative = inhibition” value is 3.77% (inactive).
Take `CCOc1nccc2c1nc(-c1nonc1N)n2CC`: the “activity change, negative = inhibition” value is 14.4% (inactive).
`COc1cc2ncn(-c3cc(OCc4ccccc4C(F)(F)F)c(C(C)=O)s3)c2cc1OC`: the “activity change, negative = inhibition” value is 11% (inactive).
Turning to `CCn1c(-c2nonc2N)nc2c(C#CC(C)(C)O)ncc(OC3CCNCC3)c21`, the “activity change, negative = inhibition” value was -0.275% (inactive).
With `NS(=O)(=O)c1cccc(Nc2cc(-c3ccc(F)cc3)[nH]n2)c1`, the Potency was 11.6 µM (active).
On to `COc1cc2ncn(-c3cc(OCc4cccs4)c(C(N)=O)s3)c2cc1OC`, for which the “activity change, negative = inhibition” value is 5.36% (inactive).
Turning to `c1cc(-c2cnn3nc(N4CCOCC4)ccc23)nc(NC2CC2)n1`, the Potency was 4.61 µM (active).
Turning to `COc1ccc(Nc2ncc(-c3ccccc3)o2)cc1OC`, the Potency is 5.8 µM (active).
Regarding `CS(=O)(=O)CCNCc1cc(-c2cc3c(Nc4ccc(OCc5cccc(F)c5)c(Cl)c4)ncnc3s2)cs1`, the “activity change, negative = inhibition” value is -10.2% (inactive).
For `Fc1cccc(COc2ccc(Nc3ncncc3C#Cc3ccccc3)cc2Cl)c1`, the “activity change, negative = inhibition” value is 1.29% (inactive).
With `O=C1NC(=O)C(c2cccc([N+](=O)[O-])c2)=C1Nc1cc(Cl)c(O)c(Cl)c1`, the “activity change, negative = inhibition” value was -10.5% (inactive).
Same read-out and setting: for `NC(=O)Cc1ccccc1Oc1nccc(-c2c(-c3ccc(F)cc3)ncn2C2CCNCC2)n1` the value was 0.77% (inactive); for `COc1cccc(Nc2nccc(-c3cnn4ncccc34)n2)c1`, 4.6% (inactive); for `Nc1nccc(-c2c(-c3ccc(F)cc3)ncn2CCCN2CCOCC2)n1`, 5.8% (inactive).
Consider `Fc1ccc(-c2ncn(C3CCNCC3)c2-c2ccnc(Oc3ccc(Oc4ccccc4)cc3)n2)cc1`, for which the “activity change, negative = inhibition” value was 15.8% (inactive).
For `c1ccc(Cc2nc3ccc(Nc4ncnc5ccccc45)cc3[nH]2)cc1`, the Potency is 16.3 µM (active).
With `COc1ccc(-c2nn3ncccc3c2-c2ccnc(Nc3ccc4c(c3)OCCO4)n2)cc1`, the “activity change, negative = inhibition” value was -11% (inactive).
For `Cn1c(-c2nonc2N)nc2cnccc21`, the “activity change, negative = inhibition” value is 4.48% (inactive).
On the same count and under the same terms, for `O=C(OC1CNC(C#Cc2cc3ncnc(Nc4ccc(Cc5ccccc5)cc4)c3s2)C1)N1CCOCC1` (stereo not given) the value was 3.82% (inactive); for `COc1cc(Nc2nccc(-c3cnn4ncccc34)n2)cc(OC)c1`, -15.6% (inactive).
As to `CCS(=O)(=O)c1ccc(OC)c(Nc2ncc(-c3ccccc3Cl)o2)c1`, the “activity change, negative = inhibition” value is -5.19% (inactive).
With `NC(=O)c1cccc(Nc2nccc(Nc3cccc(F)c3)n2)c1`, the Potency was 0.73 µM (active).
Take `COC(=O)Nc1nc2ccc(Oc3ccc(NC(=O)Nc4cccc(Br)c4)cc3)cc2[nH]1`: the “activity change, negative = inhibition” value is -19.6% (inactive).
Take `CCCNc1cccc(-n2ncc3c(NN=Cc4ccncc4)ncnc32)c1`: the “activity change, negative = inhibition” value was -12.7% (inactive).
As to `CNC(=O)c1sc(-n2cnc3cc(OC)c(OC)cc32)cc1OCc1ccccc1C(F)(F)F`, the “activity change, negative = inhibition” value is 6.52% (inactive).
With `CC(Oc1cc(-n2cnc3ccc(OCC4CCN(C)CC4)cc32)sc1C(N)=O)c1ccccc1C(F)(F)F` (stereo not given), the “activity change, negative = inhibition” value was 3.41% (inactive).
Regarding `O=C(O)c1ccc(Oc2nccc(-c3c(-c4ccc(F)cc4)ncn3C3CCNCC3)n2)cc1`, the “activity change, negative = inhibition” value is 12.2% (inactive).
Regarding `CCc1nccc2c1nc(-c1nonc1N)n2CC`, the “activity change, negative = inhibition” value is 4.72% (inactive).
On to `CCc1ccc(Oc2nccc(-c3c(-c4ccc(F)cc4)ncn3C3CCNCC3)n2)cc1`, for which the “activity change, negative = inhibition” value is 0.977% (inactive).
As for `CC1=C(C(=O)Nc2ccc3[nH]ncc3c2)C(c2ccc(Cl)c(Cl)c2)CC(=O)N1` (stereo not given), the “activity change, negative = inhibition” value was 7.19% (inactive).
